Sm TGR block = qHTS Assay for the Inhibitors of Schistosoma Mansoni Peroxiredoxins | purified TGR, DTNB reduction, TNB absorbance 405 nm | actives 3% (n = 360,000) | Potency, µM (highest dose often 114 µM), inactives show at the highest dose activity change, negative = inhibition, actives largely listed as inhibitors; note: potency is the fitted concentration of half-maximal effect; nearly all actives have a fitted effect of over 60% in size
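Kinetic colorimetric format: TGR-catalysed, NADPH-driven DTNB reduction monitored via TNB absorbance. Enzyme dispensed at 20 nM; compound exposure 15 min at room temperature before reaction start.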
FMDV inh = High Throughput Screening for Foot and Mouth Disease Virus Antivirals; FMDV antiviral cell-based qHTS; Potency, µM (highest dose often 57.9 µM), for inactives: top-dose activity change, negative = inhibition, hits mostly inhibitors; actives 1.2% (n = 410,000); calls by dose curve; tested in HEK293T cells; note: read-out not given here; potency is the fitted concentration of half-maximal effect; nearly all actives have a fitted effect of over 45% in size
HCMV antiviral = qHTS Assay for inhibitors of the human cytomegalovirus (HCMV). actives 4.5% (n = 410,000). AID 1259415, 2018. HFF cells, HCMV-luciferase reporter, 72 h; stronger effect = lower value. activity change, negative = inhibition, % at 57.5 µM; in the data active = activity change below about -60%; inconclusive = no clear call, values can overlap the other calls; inactive = above about -39%
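Inhibition of viral replication was scored as loss of reporter luminescence in HFFs infected with HCMV-luciferase (MOI 1 PFU/cell) for 72 h; compounds tested at 2 doses, normalized to buffer and Salinomycin controls.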
TbPYK inhibitor = qHTS of Trypanosoma Brucei Inhibitors; TbPYK enzyme, Kinase-Glo Plus ATP luminescence, 45 min; actives 0.12% (n = 410,000); Potency, µM (titrated, usually from 76.8 µM), for the others: at the highest dose activity, negative = inhibition, most hits filed as inhibitors; note: potency is the fitted concentration of half-maximal effect; nearly all actives have a fitted effect of over 50% in size
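Quantitative HTS: titrated library compounds versus trypanosomal pyruvate kinase in TEA buffer (pH 7.2) containing KCl, MgCl2, BSA and Tween-20. Reactions were initiated with ADP, 130 uM final. Kinase-Glo Plus luminescence was read after 45 min at RT.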
RE007 growth inh = qHTS Assay for Inhibitors of the HIV-1 protein Vpr; S. pombe RE007 Vpr strain, BacTiter-Glo ATP luminescence, 24 h; Potency, µM (highest dose often 92.2 µM), for the others: top-dose activity change, negative = less growth, hits mostly inhibitors; actives 0.21% (n = 360,000); active = well fitted falling curve with a large enough effect; inconclusive = small, poorly fitted or top-dose-only effect; inactive = no such curve, though single readings can be large or run the other way; note: potency is the fitted concentration of half-maximal effect; nearly all actives have a fitted effect of over 50% in size
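Fission yeast strain RE007, carrying one chromosomally integrated HIV-1 vpr copy, was seeded at OD 0.01 in PMG+AL medium with 23 nL pinned compound. After 24 h at 30 °C and 99% humidity, viability was read by BacTiter-Glo luminescence.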
Giardia FBPA inh = qHTS Assay for Inhibitors of Fructose-1,6-bisphosphate Aldolase from Giardia Lamblia. A8B2U2. purified Giardia FBPA. Potency, µM (highest dose often 59.6 µM), for inactives: at the highest dose activity, negative = inhibition, most hits filed as inhibitors. actives 0.71% (n = 290,000). AID 2451, 2010; note: potency is the fitted concentration of half-maximal effect; nearly all actives have a fitted effect of over 55% in size
Target sequence (A8B2U2 whole entry, looked up): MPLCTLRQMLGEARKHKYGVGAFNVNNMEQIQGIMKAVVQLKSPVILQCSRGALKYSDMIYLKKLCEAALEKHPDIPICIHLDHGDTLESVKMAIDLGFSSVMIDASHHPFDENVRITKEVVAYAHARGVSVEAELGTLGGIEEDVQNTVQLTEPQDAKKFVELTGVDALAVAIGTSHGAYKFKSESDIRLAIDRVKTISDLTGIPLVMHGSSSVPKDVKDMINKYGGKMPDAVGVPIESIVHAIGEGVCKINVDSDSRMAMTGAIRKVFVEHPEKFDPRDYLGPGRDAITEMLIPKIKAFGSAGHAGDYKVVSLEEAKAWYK
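40 nM FBPA preincubated 10 min at RT with compound (up to 57.5 uM final), then substrate plus GAPDH/TPI/NAD/arsenate coupling and diaphorase/resazurin added. Fluorescence read after 20 min at RT, 525/598 nm.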
* hit, by the source's call; ? = inconclusive; . = not tested or not shown; ! = a repeat was not active; [ ] = remark or other dose. A selection: hits, their analogues and other compounds. The true share with any hit is near 7.7%. Unless noted, calls come from the whole dose curve; as a rule, active = well fitted curve in the direction sought with a large enough effect; inconclusive = small, poorly fitted or top-dose-only effect, or another doubt; inactive = no such curve, though single readings can be large; an effect the other way counts as inactive or inconclusive. % is set by controls: 0 for no effect and ±100 for the full control effect.

SMILES | Sm TGR block | FMDV inh | HCMV antiviral | TbPYK inhibitor | RE007 growth inh | Giardia FBPA inh
O=C(c1cccc(S(=O)(=O)NCc2ccccc2)c1)N1CCCCC1 | 0.9% | 20.7% | -8.3 | 1.6% | 1.0% | .
Cc1ccc(C(=O)CCNc2ccc(F)c(Cl)c2)o1 | ? | 17.2% | 61.0 | -1.7% | ? | 0.0%
CC(=O)c1ccc(C(=O)Nc2sc3c(c2C(N)=O)CCN(Cc2ccccc2)C3)cc1 | -0.7% | . | -74.1* | . | . | ?
COc1cc(=O)n2c(c1C(=O)NC(C)c1ccco1)CCN(C(=O)c1cccc(C)c1C)CC2 (stereo not given) | . | 27.0% | . | . | . | .
NC1=NCC2c3ccccc3Cc3ccccc3N12 (stereo not given) | . | . | . | 0.0% | . | -2.8%
COC(=O)c1ccccc1NC(=O)CCS(=O)(=O)c1nc(-c2ccc3c(c2)OCO3)cc(C(F)(F)F)n1 | -20.9% | ? | -69.7* | -3.1% | . | .
O=C(CCS(=O)(=O)c1ccccc1)Nc1ccc2c(c1)OCO2 | 20µM* | 51.8% | 87.7 | 2.1% | 1.2% | -0.2%
Cc1c(C=O)c(Cl)n(C)c(=O)c1C#N | ? | -3.1% | 34.6 | -0.4% | 2.3% | 9.98µM*
C=CCNC(=S)Nc1cc(C)ccn1 | -7.1% | -7.0% | -83.4* | -2.4% | -25.3% | -9.5%
O=C(Nc1nc(-c2ccccn2)cs1)c1ccc(Cl)s1 | -15.1% | -8.3% | -96.4* | -7.6% | -1.8% | ?
COc1ccccc1OCCCn1c(=O)oc2ccc(C)cc21 | -5.2% | 6.0% | -21.9 | -0.8% | -2.5% | 10.4%
O=C(COC(=O)c1ccc([N+](=O)[O-])o1)Nc1nc2ccccc2s1 | 28.2µM* | 16.5% | 11.4 | -2.7% | -18.1% | -18.1%
Cc1[nH]n(-c2ccc(Br)cc2)c(=O)c1/C=N/NC(=O)c1ccccc1 | -4.8% | -5.1% | -98.3* | 4.6% | -1.2% | 1.8%
Cc1cccc(NC(=O)c2oc3ccc(S(=O)(=O)N4CCCCC4)cc3c2C)c1C | -6.0% | ? | 5.9 | 6.1% | . | .
COC(=O)/C(=N/Nc1ccccc1C)N1CCCc2ccccc21 | -11.3% | -25.1% | -32.1 | 2.7% | 19.6% | -0.8%
CCCCOc1ccc(C(=O)NNC(=O)C2C3C=CC(C3)C2C(=O)O)cc1 (stereo not given) | -11.3% | 11.0% | -60.3* | 9.8% | 15.6% | .
Cc1ccc(-c2nn(-c3cccc(F)c3)cc2CN(Cc2nccn2C)C(C)C)o1 | 20µM* | 22.7% | ? | -7.0% | -1.3% | -3.3%
Cc1cccc(-c2nc(CCNC(=O)c3ccco3)cs2)c1 | 0.3% | -24.7% | -68.2*! | 3.4% | -21.1% | .
Cc1ccc(-c2nc3ncccn3c2Nc2ccccc2C)o1 | 39.8µM* | -17.8% | 0.0 | -22.4% | 1.4% | 2.9%
CC[C@]12c3[nH]c4ccc(OC)cc4c3CCN1C(=O)C(CC(=O)NCc1cccc(C(F)(F)F)c1)C[C@@H]2C(=O)N1CCN(C(=O)c2ccco2)CC1 (stereo not given in full) | . | -25.0% | 44.1 | 2.2% | -15.5% | .
Cc1cccc(OC(=O)CSc2nnc(-c3cccs3)o2)c1C | 1.4% | -20.9% | 14.9 | -3.9% | . | .
O=S(=O)(c1cccc(-c2csc(-c3cccnc3)n2)c1)N1CCCCC1 | -6.4% | -26.3% | -69.4* | 0.6% | 0.3% | 7.1%
CC(=O)Nc1ccc(CN2CCc3c([nH]c4ccccc34)C2C(C)(C)C)cc1 (stereo not given) | 50.1µM* | -17.0% | 119.7 | 3.4% | 6.9% | -3.7%
O=C(Nc1ccc(Cl)c(Cl)c1)c1cccc(S(=O)(=O)NCc2cccnc2)c1 | 6.7% | ? | -94.8* | -12.8% | 11.4% | 9.4%
COc1ccc(/C=N/NC(=O)c2[nH]c3ccc(Br)cc3c2-c2ccccc2)c(C(=O)O)c1OC | -7.7% | -16.0% | -62.9* | -22.1% | -3.5% | ?
Cc1c(C(C)NC(=O)c2cc(COc3cccc4cnccc34)on2)cnn1C (stereo not given) | 3.6% | ? | -85.5* | -2.2% | -23.6% | ?
CC1(C)CC(=O)C2=C(C1)OC(N)=C(C#N)C2C#Cc1ccccc1 (stereo not given) | 1.58µM* | ? | -18.5 | -21.0% | 5.62µM* | -29.2%
